Data taken from PubChem BioAssay AID489025 (Southern Research Specialized Biocontainment Screening …, 2010).
The campaign covered roughly 2,300 compounds. About 790 (34%) were called active. The rule behind the calls is not given here. The list shows a part of the results. Results with a measured potency or affinity are listed apart.

Assay: THP-1 cell cytotoxicity, dose response, cytotoxicity control for non-replicating M. tuberculosis project (AID 489025)
Conditions: THP-1 cell viability; series mostly up to 40 µM

Row | Compound | outcome
1 | CC(C)Cc1cc(C(=O)Nc2ccc(F)cc2F)no1 | inactive
2 | O=C(Nc1ccc(F)cc1F)c1cc2ccccc2oc1=O | inactive
3 | O=C(COc1ccc(-c2ccccc2)cc1)Nc1cccnc1 | inactive
4 | CCCNC(=O)NC(=O)COc1ccc(-c2ccc(C#N)cc2)cc1 | inactive
5 | O=C(NC(=S)Nc1ccc(F)cc1)C1CCCCC1 | inactive
6 | CN(/N=C/c1ccc([N+](=O)[O-])o1)c1ccccc1 | inactive
7 | CC1=CN2C(=N)/C(=C/c3ccc([N+](=O)[O-])o3)C(=O)N=C2S1 | inactive
8 | CC(C)[C@H](NC(=O)c1ccc(Br)cc1)C(=O)NC1CCCCC1 | inactive
9 | COc1ccc(CCNc2nc(-c3ccccn3)cs2)cc1OC | inactive
10 | c1ccc(Nc2nc(-c3ccccn3)cs2)cc1 | inactive
11 | CN1CCN(c2cc3c(cc2F)c(=O)c(C(=O)O)cn3CCF)CC1 | inactive
12 | S=C1NC2(CCCC2)N=C1c1ccccc1 | inactive
13 | CCOC(=O)c1csc(-c2snnc2C)n1 | inactive
14 | COC(=O)COc1cccc(NC(=O)c2ccc(Cl)cc2)c1 | inactive
15 | COc1ccc(COC(=O)CCNC(=O)c2ccc(Cl)cc2)cc1 | inactive
16 | CNC(=O)COC(=O)c1ccc(-c2nc3ccccc3s2)s1 | inactive
17 | CC(C)N1CCc2c(sc(NC(=O)CCS(=O)(=O)c3ccccc3)c2C#N)C1 | inactive
18 | O=C(COc1ccc2ccccc2c1)NNC(=O)c1cccs1 | inactive
19 | Clc1cccc(CNCCNCc2cccc(Cl)c2)c1 | inactive
20 | Cc1cc(Cl)ccc1OCCCC(=O)NO | inactive
21 | CC(Cc1cccs1)NC(=O)c1cccc(Cl)c1 (stereo not given) | inactive
22 | Cc1ccc(NC(=O)COc2ccc3c(c2)CCC3)nc1 | inactive
23 | CCOC(=O)COc1cc(O)c2c(=O)cc(-c3ccccc3)oc2c1 | inactive
24 | COc1ccc(N2C(=O)C(F)(F)C2c2cccc(F)c2)cc1 (stereo not given) | inactive
25 | NC(=O)N/N=C\c1cc(Br)ccc1O | inactive
26 | COCCNC(=O)CC(=O)N/N=C/c1cccc(C(=O)OC)c1 | inactive
27 | COC(=O)COc1cccc(/C=N/NC(=O)CCSc2ccccc2)c1 | inactive

Row | Compound | outcome
28 | Cc1cc(C(=O)N/N=C/c2cccc(Cl)c2Cl)no1 | inactive
29 | Clc1ccccc1CSc1nnc([C@@H]2CCCN2)o1 | inactive
30 | O=C(COC(=O)CCc1c[nH]c2ccccc12)Nc1ccc([N+](=O)[O-])cc1 | inactive
31 | CC1N(C)c2cccc3cccc(c23)N1C | inactive
32 | COC(=O)c1cccc(COC(=O)c2cc3ccccc3oc2=O)c1 | inactive
33 | Cc1cc(Cl)ccc1NNC(=O)c1c(C)noc1C | inactive
34 | O=C(NN=C1C2CC3CC1CC(Cl)(C3)C2)c1cccs1 | inactive
35 | O=C(N/N=C/C=C/c1ccccc1[N+](=O)[O-])c1ccncc1 | inactive
36 | O=C(COc1ccccc1)NNc1nc2ccccc2s1 | inactive
37 | O=C(NNc1nc2ccccc2s1)Nc1ccc(F)cc1 | inactive
38 | Clc1cccc(/C=N\Nc2nccs2)c1 | inactive
39 | O=[N+]([O-])c1cc(N=Nc2ccc3ccccc3c2)ccc1O | inactive
40 | Cc1cccc(N2CCN(Cc3ccc([N+](=O)[O-])o3)CC2)c1C | inactive
41 | CCCCOC(=O)c1ccc(NC(=O)c2nn(C)cc2Br)cc1 | inactive
42 | O=C(N/N=C/c1ccc[nH]1)c1ccncc1 | inactive
43 | O=C1NCC(O)=C1C=Nc1ccccc1O | inactive
44 | Cc1[nH]nc2c1C(c1ccc(-c3ccc(Cl)cc3)o1)C(C#N)=C(N)O2 (stereo not given) | inactive
45 | Cc1ccc(NCCC(=O)c2cccs2)cc1Cl | inactive
46 | Nc1ccccc1Nc1ccccc1 | inactive
47 | CC1(C)CC(=O)C=C(Nc2ccccc2N)C1 | inactive
48 | CSCCOC(=O)COc1ccc(/C=N/NC(=O)c2c(Cl)cnn2C)cc1 | inactive
49 | CCOC(=O)CC(NS(=O)(=O)Cc1ccccc1)c1ccc(C)cc1 (stereo not given) | inactive
50 | CCCCC1CCC(C(=O)Nc2ccc(S(=O)(=O)Nc3nccs3)cc2)CC1 (stereo not given) | inactive
51 | COC(=O)COc1ccc(S(=O)(=O)N2CCCCCC2)cc1 | inactive
52 | CC1(C)Oc2ccc(NC(=O)C3COc4ccccc4O3)cc2O1 (stereo not given) | inactive
53 | CCc1nnc(NC(=O)c2cc3ccccc3oc2=O)s1 | inactive
54 | CC(C)(C)NC(=O)c1ccc(NC(=O)c2ccccc2-c2ccccc2C(=O)O)cc1 | inactive

Row | Compound | outcome
55 | COC(=O)COc1ccc2c(=O)c(-c3ccccc3OC)coc2c1 | inactive
56 | O=C(COC(=O)c1cc2ccccc2oc1=O)Nc1ccc(F)cc1F | inactive
57 | O=C(CCSc1ccc(Cl)cc1)NC1CCCC1 | inactive
58 | CCc1ccc(NC(=O)COc2ccc3c(c2)OCO3)cc1 | inactive
59 | COc1ccc(C(=O)COC(=O)CCC(=O)c2cccs2)cc1 | inactive
60 | Cc1nc(C(=O)Nc2ccccc2)sc1C(=O)Nc1ccccc1 | inactive
61 | CC1=CC2=NC(=O)/C(=C\c3ccc(OC(=O)c4ccco4)cc3)C(=N)N2O1 | inactive
62 | CCOC(=O)c1ccc(COC(=O)c2cc3ccccc3oc2=O)o1 | inactive
63 | COc1cccc(OCC(=O)NNC(=O)C(=O)Nc2cccc(C)c2)c1 | inactive
64 | Cc1cccc(OCC(=O)NNC(=O)c2cc3ccccc3oc2=O)c1 | inactive
65 | O=c1oc(-c2ccccc2[N+](=O)[O-])nc2ccccc12 | inactive
66 | O=C(NNC(=O)c1ccccc1F)c1ccc(-c2ccc(Cl)cc2)o1 | inactive
67 | O=C(NC1=NCCS1)c1ccc(-c2ccc(Cl)cc2)o1 | inactive
68 | NC(=O)c1ccc(-c2ccc(Br)cc2)o1 | inactive
69 | CCOc1ccc(C(=O)Nc2ccc(N3CCN(C)CC3)cc2)cc1Br | inactive
70 | CC(=O)N1CCN(c2cc3c(cc2F)c(=O)c(C(=O)O)cn3C2CC2)CC1 | inactive
71 | CCCCn1c(O)c(/C=C2/C=CC=N2)c(=O)[nH]c1=O | inactive
72 | COC(=O)C(O)(c1ccc(NC(=S)NC(=O)c2ccccc2)cc1)C(F)(F)F (stereo not given) | inactive
73 | CCOC(=O)CCSc1n[nH]c(=S)s1 | inactive
74 | COC(=O)CN(C#N)c1nc(N(C)C)nc(N(C)C)n1 | inactive
75 | Cc1ccc2nc3c(c(N)c2c1)CCN3c1ccccc1 | inactive
76 | O=C(c1cc([N+](=O)[O-])cc([N+](=O)[O-])c1)N(Cc1nnc(-c2ccccc2Cl)o1)C1CC1 | inactive
77 | COc1ccc(C(=O)Nc2ccccc2C(=O)N/N=C/c2ccco2)cc1 | inactive
78 | O=C(COc1ccccc1)Nc1ccc(F)cc1 | inactive
79 | CCn1cc(/C=N\NC(=O)c2ccc(F)cc2)cn1 | inactive
80 | O=C(COc1ccc2ccccc2c1)N/N=C/c1ccccn1 | inactive
